The full data set covers some 7,900 targets. This sample favours those with a hit. About 0.6% of all pairs of compound and target were hits.
Columns and labels:
Assay in all cases: log2 fold change, soluble protein after heating vs DMSO (PISA); higher = thermal stabilisation; K562 cells, 10 uM, 30 min; active = over 0.2 and 3.5 SD of the protein, either way, in both replicates (recomputed)
[1] = compound: C#Cc1cccc(Nc2ncnc3cc(OCCOC)c(OCCOC)cc23)c1 [erlotinib]
Procedure, shortened: (§1)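 Values are thermal stability changes relative to control samples and are taken from duplicates. They are stated as log2 fold changes. Before quantification by TMTpro 16plex LC-MS/MS with equalised channel sums, K562 cells at 2×10^6 cells/mL were treated with 10 μM compound for 30 min, heated in aliquots for 3 min across 48°C-58°C, pooled, extracted in PBS with 0.5% NP-40 at 4°C, and centrifuged at 21,000xg for 90 min to give the soluble supernatant.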

[2] = compound: C/C(=N\NC(=O)C1=CC(=CC=C1)S(=O)(=O)N2CCOCC2)/C3=C(C=CC(=C3)Cl)O
Procedure, shortened: as §1

[3] = compound: C1=CC(=C(C=C1Cl)C2=NC3=NC=CN=C3C(=N2)NC4=CC=NC=C4)F
Procedure, shortened: as §1

[4] = compound: C1=CC(=CC=C1C2=NC3=C(N2)C=C(C=C3)C(=O)N)OC4=CC=C(C=C4)Cl
Procedure, shortened: as §1

[5] = compound: C1=CC2=C(C=CC(=C2)/C=C\3/C(=O)NC(=NCC4=CC=CS4)S3)N=C1
Procedure, shortened: as §1

[6] = compound: C1=CC2=NC=CN=C2C=C1/C=C/3\C(=O)NC(=O)S3
Procedure, shortened: as §1

[7] = compound: C1=CC=C(C=C1)C2=NC(=C(N2)C3=CC=NC=C3)C4=CC(=C(C=C4)Cl)O
Procedure, shortened: as §1

[8] = compound: C1=CC=C2C(=C1)C3=NNC4=CC=CC(=C43)C2=O
Procedure, shortened: as §1

[9] = compound: C1CCN(C1)C(=O)NC2=CC=CC(=C2)NC3=NC=C(C(=N3)NCCC4=CN=CN4)Br
Procedure, shortened: as §1

[10] = compound: C1CN(CCC1(CC2=CC=C(C=C2)Cl)N)C3=NC=NC4=C3C=CN4
Procedure, shortened: as §1

Chain of UniProt Q8IVF4 (Q8IVF4 whole entry, looked up): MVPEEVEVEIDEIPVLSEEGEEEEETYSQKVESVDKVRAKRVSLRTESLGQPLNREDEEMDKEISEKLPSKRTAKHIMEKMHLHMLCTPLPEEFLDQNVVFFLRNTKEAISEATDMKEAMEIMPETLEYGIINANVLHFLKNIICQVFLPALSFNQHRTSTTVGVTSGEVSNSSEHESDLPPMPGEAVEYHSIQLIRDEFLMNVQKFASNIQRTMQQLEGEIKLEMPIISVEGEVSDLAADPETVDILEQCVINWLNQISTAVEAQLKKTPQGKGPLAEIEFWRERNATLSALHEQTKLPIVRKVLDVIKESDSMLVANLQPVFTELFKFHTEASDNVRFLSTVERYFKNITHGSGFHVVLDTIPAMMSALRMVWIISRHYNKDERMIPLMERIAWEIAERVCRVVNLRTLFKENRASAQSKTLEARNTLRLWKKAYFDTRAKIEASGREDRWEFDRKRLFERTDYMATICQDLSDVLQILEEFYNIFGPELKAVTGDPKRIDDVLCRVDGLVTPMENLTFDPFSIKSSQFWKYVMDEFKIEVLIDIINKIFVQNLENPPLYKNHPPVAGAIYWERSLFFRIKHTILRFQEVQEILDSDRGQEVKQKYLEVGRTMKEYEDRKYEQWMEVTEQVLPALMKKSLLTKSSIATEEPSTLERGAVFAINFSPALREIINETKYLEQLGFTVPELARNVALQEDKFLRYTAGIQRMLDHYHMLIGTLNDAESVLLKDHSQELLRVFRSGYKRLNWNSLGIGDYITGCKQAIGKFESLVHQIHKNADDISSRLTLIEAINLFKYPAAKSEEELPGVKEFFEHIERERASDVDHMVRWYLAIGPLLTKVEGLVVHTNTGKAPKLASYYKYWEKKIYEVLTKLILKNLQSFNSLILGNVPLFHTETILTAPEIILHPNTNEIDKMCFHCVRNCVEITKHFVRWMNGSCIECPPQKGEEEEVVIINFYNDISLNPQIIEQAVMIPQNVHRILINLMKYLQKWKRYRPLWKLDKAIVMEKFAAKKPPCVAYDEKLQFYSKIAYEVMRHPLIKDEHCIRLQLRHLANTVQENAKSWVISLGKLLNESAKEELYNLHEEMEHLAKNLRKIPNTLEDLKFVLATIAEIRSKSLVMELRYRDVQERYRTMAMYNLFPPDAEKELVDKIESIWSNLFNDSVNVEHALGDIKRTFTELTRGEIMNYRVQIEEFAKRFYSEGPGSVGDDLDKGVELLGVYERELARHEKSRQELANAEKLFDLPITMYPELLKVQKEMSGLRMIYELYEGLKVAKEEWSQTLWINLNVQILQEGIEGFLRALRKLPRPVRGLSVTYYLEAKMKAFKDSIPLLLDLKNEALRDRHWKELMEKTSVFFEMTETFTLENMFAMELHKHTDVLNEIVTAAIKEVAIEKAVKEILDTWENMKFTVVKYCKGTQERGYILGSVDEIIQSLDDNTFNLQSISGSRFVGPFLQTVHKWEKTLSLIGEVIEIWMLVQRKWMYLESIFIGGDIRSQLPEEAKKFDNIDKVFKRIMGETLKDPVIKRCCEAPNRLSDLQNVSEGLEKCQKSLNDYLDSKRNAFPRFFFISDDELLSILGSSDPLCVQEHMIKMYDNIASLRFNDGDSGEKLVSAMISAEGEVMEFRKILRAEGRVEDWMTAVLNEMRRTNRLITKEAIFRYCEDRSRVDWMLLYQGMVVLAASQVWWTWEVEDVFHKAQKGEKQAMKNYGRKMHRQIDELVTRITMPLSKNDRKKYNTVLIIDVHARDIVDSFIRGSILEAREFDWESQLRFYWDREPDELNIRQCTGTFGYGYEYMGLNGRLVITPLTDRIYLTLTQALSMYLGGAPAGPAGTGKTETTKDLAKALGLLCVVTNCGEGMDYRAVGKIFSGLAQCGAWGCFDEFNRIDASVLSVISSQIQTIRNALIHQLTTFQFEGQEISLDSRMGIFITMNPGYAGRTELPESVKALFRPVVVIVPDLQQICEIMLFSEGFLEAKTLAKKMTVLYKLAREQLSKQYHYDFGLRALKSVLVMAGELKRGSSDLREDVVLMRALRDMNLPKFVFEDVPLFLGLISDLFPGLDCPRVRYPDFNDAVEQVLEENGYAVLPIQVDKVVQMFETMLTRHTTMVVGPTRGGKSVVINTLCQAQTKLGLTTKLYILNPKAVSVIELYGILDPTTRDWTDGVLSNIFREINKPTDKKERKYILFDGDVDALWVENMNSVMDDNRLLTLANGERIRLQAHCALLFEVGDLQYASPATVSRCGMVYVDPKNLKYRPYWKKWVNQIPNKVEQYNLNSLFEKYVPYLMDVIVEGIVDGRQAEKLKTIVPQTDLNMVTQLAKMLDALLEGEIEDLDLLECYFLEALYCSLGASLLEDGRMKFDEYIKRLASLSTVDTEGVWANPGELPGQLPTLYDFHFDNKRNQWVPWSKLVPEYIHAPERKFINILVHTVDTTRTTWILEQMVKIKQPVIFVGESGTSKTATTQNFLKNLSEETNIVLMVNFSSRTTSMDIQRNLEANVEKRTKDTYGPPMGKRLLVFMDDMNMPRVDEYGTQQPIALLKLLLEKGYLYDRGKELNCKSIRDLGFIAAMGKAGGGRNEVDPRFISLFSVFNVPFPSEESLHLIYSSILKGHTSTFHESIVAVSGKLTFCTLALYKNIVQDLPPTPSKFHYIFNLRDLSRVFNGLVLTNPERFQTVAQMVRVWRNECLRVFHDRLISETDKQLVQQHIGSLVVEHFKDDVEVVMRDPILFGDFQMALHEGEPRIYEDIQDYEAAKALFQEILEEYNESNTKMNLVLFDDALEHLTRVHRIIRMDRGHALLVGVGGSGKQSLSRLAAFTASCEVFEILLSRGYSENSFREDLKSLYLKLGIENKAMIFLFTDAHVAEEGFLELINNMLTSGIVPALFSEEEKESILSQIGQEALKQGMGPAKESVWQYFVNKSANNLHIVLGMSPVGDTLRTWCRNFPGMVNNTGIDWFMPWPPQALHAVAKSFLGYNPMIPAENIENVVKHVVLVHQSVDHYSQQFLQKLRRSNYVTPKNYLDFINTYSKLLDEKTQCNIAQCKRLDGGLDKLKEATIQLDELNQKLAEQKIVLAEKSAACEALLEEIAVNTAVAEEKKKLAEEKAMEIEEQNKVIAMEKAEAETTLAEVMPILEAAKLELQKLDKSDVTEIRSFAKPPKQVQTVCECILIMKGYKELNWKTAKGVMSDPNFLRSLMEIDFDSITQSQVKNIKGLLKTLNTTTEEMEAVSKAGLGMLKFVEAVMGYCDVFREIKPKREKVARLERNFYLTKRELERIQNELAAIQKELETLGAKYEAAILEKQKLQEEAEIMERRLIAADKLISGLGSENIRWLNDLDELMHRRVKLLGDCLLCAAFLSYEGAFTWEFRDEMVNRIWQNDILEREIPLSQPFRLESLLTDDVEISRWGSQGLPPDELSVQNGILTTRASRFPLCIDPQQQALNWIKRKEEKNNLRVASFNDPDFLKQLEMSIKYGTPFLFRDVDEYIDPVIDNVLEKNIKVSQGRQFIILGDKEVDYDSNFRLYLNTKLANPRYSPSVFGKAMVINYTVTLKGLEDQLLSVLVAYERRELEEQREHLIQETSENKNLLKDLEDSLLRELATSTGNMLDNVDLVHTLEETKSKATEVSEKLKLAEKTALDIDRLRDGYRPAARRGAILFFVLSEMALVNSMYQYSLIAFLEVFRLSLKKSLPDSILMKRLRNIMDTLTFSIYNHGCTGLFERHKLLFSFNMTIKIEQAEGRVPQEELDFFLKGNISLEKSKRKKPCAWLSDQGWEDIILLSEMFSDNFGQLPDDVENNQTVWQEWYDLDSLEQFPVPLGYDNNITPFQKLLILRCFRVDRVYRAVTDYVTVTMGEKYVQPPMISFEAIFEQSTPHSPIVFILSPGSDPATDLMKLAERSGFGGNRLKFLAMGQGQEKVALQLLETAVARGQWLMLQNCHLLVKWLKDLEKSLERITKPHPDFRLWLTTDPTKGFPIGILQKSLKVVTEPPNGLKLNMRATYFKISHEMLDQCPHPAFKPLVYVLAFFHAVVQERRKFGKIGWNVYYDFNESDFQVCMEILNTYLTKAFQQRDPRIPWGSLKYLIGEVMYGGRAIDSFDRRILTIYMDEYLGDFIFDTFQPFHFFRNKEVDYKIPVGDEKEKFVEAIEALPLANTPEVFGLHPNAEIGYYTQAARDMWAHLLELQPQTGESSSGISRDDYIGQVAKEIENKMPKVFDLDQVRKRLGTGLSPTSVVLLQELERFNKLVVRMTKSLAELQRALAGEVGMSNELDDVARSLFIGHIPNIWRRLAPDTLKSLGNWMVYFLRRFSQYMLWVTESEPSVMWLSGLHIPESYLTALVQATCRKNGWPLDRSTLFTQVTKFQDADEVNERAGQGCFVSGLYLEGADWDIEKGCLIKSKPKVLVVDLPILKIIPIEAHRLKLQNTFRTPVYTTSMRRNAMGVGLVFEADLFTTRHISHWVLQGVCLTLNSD
Chain of UniProt Q96RI0 (Q96RI0 whole entry, looked up): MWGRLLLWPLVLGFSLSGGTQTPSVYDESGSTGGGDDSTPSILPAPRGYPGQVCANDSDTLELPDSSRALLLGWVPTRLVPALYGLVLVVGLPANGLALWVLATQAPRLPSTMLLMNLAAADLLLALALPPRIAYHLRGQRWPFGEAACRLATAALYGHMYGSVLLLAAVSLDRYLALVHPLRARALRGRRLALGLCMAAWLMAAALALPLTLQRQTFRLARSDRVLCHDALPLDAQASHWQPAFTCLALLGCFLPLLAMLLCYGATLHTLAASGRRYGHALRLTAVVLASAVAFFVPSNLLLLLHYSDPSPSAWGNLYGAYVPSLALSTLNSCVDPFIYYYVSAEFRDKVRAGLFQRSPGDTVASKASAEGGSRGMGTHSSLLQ
Chain of UniProt O15121 (O15121 whole entry, looked up): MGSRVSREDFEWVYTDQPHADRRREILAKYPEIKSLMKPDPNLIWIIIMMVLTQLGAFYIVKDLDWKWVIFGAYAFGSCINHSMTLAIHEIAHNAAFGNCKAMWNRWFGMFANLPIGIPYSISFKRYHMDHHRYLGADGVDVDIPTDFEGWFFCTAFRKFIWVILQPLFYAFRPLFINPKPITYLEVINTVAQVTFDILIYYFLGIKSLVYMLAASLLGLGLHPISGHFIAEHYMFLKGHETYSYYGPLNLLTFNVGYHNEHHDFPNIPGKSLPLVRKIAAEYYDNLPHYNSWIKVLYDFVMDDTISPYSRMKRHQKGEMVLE

Row | Target | log2 fold change [1] | log2 fold change [2] | log2 fold change [3] | log2 fold change [4] | log2 fold change [5] | log2 fold change [6] | log2 fold change [7] | log2 fold change [8] | log2 fold change [9] | log2 fold change [10]
1 | EIF2AK1 (UniProt Q9BQI3) | -0.002 (inactive) | 0.006 (inactive) | -0.042 (inactive) | 0 (inactive) | -0.029 (inactive) | -0.114 (inactive) | -0.029 (inactive) | 0.021 (inactive) | -0.007 (inactive) | 0.012 (inactive)
2 | ERCC6 (UniProt Q03468) | -0.036 (inactive) | 0.06 (inactive) | 0.028 (inactive) | -0.063 (inactive) | -0.096 (inactive) | -0.224 (inactive) | -0.052 (inactive) | 0.003 (inactive) | -0.065 (inactive) | 0.106 (inactive)
3 | DMAC1 (UniProt Q96GE9) | 0.041 (inactive) | 0.076 (inactive) | 0.128 (inactive) | -0.002 (inactive) | 0.059 (inactive) | -0.004 (inactive) | -0.04 (inactive) | -0.021 (inactive) | 0.008 (inactive) | 0.072 (inactive)
4 | EXTL2 (UniProt Q9UBQ6) | 0.051 (inactive) | 0.018 (inactive) | -0.129 (inactive) | 0.04 (inactive) | 0.016 (inactive) | 0.037 (inactive) | -0.031 (inactive) | 0.062 (inactive) | -0.092 (inactive) | -0.119 (inactive)
5 | ELOVL7 (UniProt A1L3X0) | -0.008 (inactive) | 0.062 (inactive) | -0.065 (inactive) | 0.009 (inactive) | 0.182 (inactive) |  |  | -0.162 (inactive) | 0.078 (inactive) | 0.065 (inactive)
6 | CTU1 (UniProt Q7Z7A3) | 0.05 (inactive) | -0.01 (inactive) | 0.079 (inactive) | 0.047 (inactive) | 0.079 (inactive) | 0.011 (inactive) | 0.04 (inactive) | 0.042 (inactive) | 0.032 (inactive) | 0.008 (inactive)
7 | DSN1 (UniProt Q9H410) | 0.07 (inactive) | 0.042 (inactive) | -0.002 (inactive) | 0.024 (inactive) | -0.019 (inactive) | -0.009 (inactive) | -0.018 (inactive) | 0.006 (inactive) | 0.004 (inactive) | -0.091 (inactive)
8 | DEGS1 (UniProt O15121) | -0.075 (inactive) | 0.076 (inactive) | -0.113 (inactive) | 0.145 (inactive) | 0.049 (inactive) | -0.003 (inactive) |  | -0.096 (inactive) | -0.245 (inactive) | 0.32 (inactive)
9 | EPHB4 (UniProt P54760) |  |  |  |  |  |  | -0.151 (inactive) |  |  | 
10 | DNM2 isoform 4 (UniProt P50570) | 0.042 (inactive) |  | 0.084 (inactive) | -0.128 (inactive) |  | 0.261 (inactive) | -0.008 (inactive) |  |  | 
11 | ELMO1 (UniProt Q92556) | 0.111 (inactive) |  | -0.079 (inactive) | -0.001 (inactive) |  | 0.037 (inactive) | -0.308 (inactive) |  |  | 
12 | EHBP1 (UniProt Q8NDI1) |  | -0.012 (inactive) |  |  | 0.086 (inactive) |  |  | 0.095 (inactive) | -0.132 (inactive) | 0.033 (inactive)
13 | DENND1A isoform 6 (UniProt Q8TEH3) |  |  |  |  |  | -0.328 (inactive) |  |  | -0.315 (inactive) | -0.034 (inactive)
14 | DDB1 isoform 2 (UniProt Q16531) |  |  | 0.017 (inactive) |  |  | 0.205 (inactive) |  |  |  | 
15 | EEF1D isoform 3 (UniProt P29692) | -0.009 (inactive) |  |  | 0.009 (inactive) |  |  |  |  | -0.16 (inactive) | -0.087 (inactive)
16 | DCP2 (UniProt Q8IU60) |  | 0.176 (inactive) | -0.117 (inactive) |  | -0.118 (inactive) |  | 0.021 (inactive) | -0.073 (inactive) | -0.134 (inactive) | -0.064 (inactive)
17 | DHPS (UniProt M0R1T2) |  |  |  |  |  | 0.099 (inactive) |  |  |  | 
18 | FAM241A (UniProt Q8N8J7) | -0.012 (inactive) | -0.005 (inactive) |  | 0.044 (inactive) | -0.076 (inactive) | 0.043 (inactive) | -0.014 (inactive) | 0.012 (inactive) | 0.016 (inactive) | 0.045 (inactive)
19 | FADS1 (UniProt F5GYH4) |  |  |  |  |  | 0.155 (inactive) |  |  | 0.057 (inactive) | 0.002 (inactive)
20 | DOLPP1 (UniProt Q86YN1) | 0.049 (inactive) | 0.039 (inactive) |  | 0.009 (inactive) | -0.165 (inactive) | 0.074 (inactive) | 0.17 (inactive) | 0.011 (inactive) | -0.088 (inactive) | 0.001 (inactive)
21 | EIF4G1 (UniProt Q04637) |  | 0.171 (inactive) |  |  | 0.018 (inactive) |  |  | -0.356 (inactive) | -0.301 (inactive) | -0.425 (inactive)
22 | DNAL1 (UniProt Q4LDG9) |  | -0.034 (inactive) | 0.053 (inactive) |  | -0.07 (inactive) | -0.654 (active) | -0.113 (inactive) | 0.091 (inactive) |  | 
23 | DNAJB1 (UniProt M0R128) |  |  |  |  |  | -0.105 (inactive) |  |  | 0.142 (inactive) | 0.133 (inactive)
24 | ERF (UniProt P50548) | -0.448 (inactive) |  | 0.127 (inactive) | -0.036 (inactive) |  |  |  |  | 0.058 (inactive) | 0.13 (inactive)

Row | Target | log2 fold change [1] | log2 fold change [2] | log2 fold change [3] | log2 fold change [4] | log2 fold change [5] | log2 fold change [6] | log2 fold change [7] | log2 fold change [8] | log2 fold change [9] | log2 fold change [10]
25 | ENTR1 (UniProt Q96C92) | -0.015 (inactive) |  |  | 0.043 (inactive) |  |  |  |  |  | 
26 | CTSS (UniProt P25774) |  |  |  |  |  |  | -0.215 (inactive) |  | 0.144 (inactive) | 0.545 (inactive)
27 | DNAJC24 (UniProt Q6P3W2) | -0.114 (inactive) |  | 0.123 (inactive) | 0.062 (inactive) |  | -0.053 (inactive) | -0.084 (inactive) |  | -0.047 (inactive) | -0.158 (inactive)
28 | DERPC (UniProt P0CG12) | 0.197 (inactive) |  |  | -0.346 (inactive) |  | 0.078 (inactive) | -0.034 (inactive) |  |  | 
29 | CWF19L2 (UniProt Q2TBE0) | 0.004 (inactive) | 0.056 (inactive) |  | 0.038 (inactive) | 0.03 (inactive) |  | -0.132 (inactive) | -0.014 (inactive) | 0.017 (inactive) | -0.04 (inactive)
30 | ENTPD7 (UniProt Q9NQZ7) | 0.096 (inactive) |  | -0.028 (inactive) | -0.181 (inactive) |  | 0.063 (inactive) |  |  | -0.042 (inactive) | 0.037 (inactive)
31 | FAM160A2 isoform 2 (UniProt Q8N612) |  |  | 0.2 (inactive) |  |  | -0.012 (inactive) | -0.134 (inactive) |  | -0.071 (inactive) | 0.027 (inactive)
32 | FAM193B (UniProt Q96PV7) |  | -0.127 (inactive) | -0.311 (inactive) |  | -0.085 (inactive) | 0.068 (inactive) |  | -0.101 (inactive) | -0.133 (inactive) | -0.483 (inactive)
33 | EID1 (UniProt Q9Y6B2) | -0.17 (inactive) |  | -0.425 (inactive) | 0.137 (inactive) |  |  |  |  | 0.092 (inactive) | 0.029 (inactive)
34 | DOP1A (UniProt Q5JWR5) | 0.177 (inactive) |  | 0.009 (inactive) | -0.152 (inactive) |  | 0.035 (inactive) |  |  |  | 
35 | DNAH5 (UniProt Q8TE73) | 0.014 (inactive) |  | 0.036 (inactive) | 0.001 (inactive) |  | -0.005 (inactive) | -0.067 (inactive) |  | 0.084 (inactive) | 0.095 (inactive)
36 | DDX46, A0A0C4DG89 |  |  | 0.174 (inactive) |  |  |  |  |  |  | 
37 | CTNNBL1 (UniProt Q8WYA6) |  |  |  |  |  | -0.032 (inactive) |  |  |  | 
38 | EDRF1 (UniProt Q3B7T1) | 0.066 (inactive) |  | -0.038 (inactive) | -0.119 (inactive) |  | -0.017 (inactive) | -0.033 (inactive) |  |  | 
39 | DNAH10 (UniProt Q8IVF4) | 0.325 (inactive) |  | 0.251 (inactive) | -0.187 (inactive) |  | -0.054 (inactive) |  |  | -0.052 (inactive) | 0.137 (inactive)
40 | DHRS13 (UniProt Q6UX07) | 0.014 (inactive) | 0.043 (inactive) |  | -0.006 (inactive) | 0.037 (inactive) |  | 0.073 (inactive) | 0.047 (inactive) | -0.009 (inactive) | 0.065 (inactive)
41 | EEF2K (UniProt O00418) | -0.064 (inactive) |  | -0.137 (inactive) | -0.024 (inactive) |  |  | 0.027 (inactive) |  |  | 
42 | DLK1 (UniProt P80370) |  |  | 0.028 (inactive) |  |  |  |  |  |  | 
43 | DCAF4 (UniProt Q8WV16) |  |  | 0.009 (inactive) |  |  |  | -0.15 (inactive) |  |  | 
44 | EPHX2 (UniProt E5RI53) |  |  | 0.037 (inactive) |  |  | -0.082 (inactive) |  |  |  | 
45 | FAM118A (UniProt Q9NWS6) |  | 0.005 (inactive) | 0.098 (inactive) |  | 0.083 (inactive) | 0.089 (inactive) | -0.365 (inactive) | 0.212 (inactive) | 0.084 (inactive) | 0.078 (inactive)
46 | CYP24A1 (UniProt Q07973) | -0.042 (inactive) | -0.796 (active) |  | -0.072 (inactive) | 0.015 (inactive) | -0.13 (inactive) | 0.091 (inactive) | -0.057 (inactive) | 0.179 (inactive) | 0.046 (inactive)
47 | FAM135A (UniProt Q9P2D6) | 0.033 (inactive) |  | 0.07 (inactive) | -0.116 (inactive) |  |  |  |  |  | 
48 | F2RL3 (UniProt Q96RI0) | -0.056 (inactive) | 0.026 (inactive) |  | -0.083 (inactive) | 0.039 (inactive) |  | -0.052 (inactive) | -0.12 (inactive) | -0.161 (inactive) | 0.065 (inactive)

Reference: the supplement of paper PMC10849652
